Rows were chosen to be rich in hits. Some 5.9% of all compounds tested hit in one or more screens of this group.
Gal4-VP16 FLuc – inhibits Gal4-VP16 luciferase reporter, ROR gamma counter-screen; Potency, µM (top dose mostly 53.6 µM), without a hit: top-dose activity, negative = inhibition, most hits filed as inhibitors; hit rate 3.5% among 310,000; Drosophila S2 Gal4-VP16 UAS-luciferase, luminescence, 20 h;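 note: Gal4-VP16 expression switched on by copper sulfate through the metallothionein promoter; % is set by controls: 0 for no effect and ±100 for the full control effect; nearly all actives have a fitted effect of over 50% in size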
GLP-1R inv ag – GLP-1 receptor (human) inverse agonism; AID 624417; hit rate 1.6% among 410,000; P43220; HEK293 GLP-1R CRE-luciferase, luminescence, 24 h; GLP-1R form is constitutively active; Potency, µM (titrated, usually from 38.3 µM), for inactives: at the highest dose activity change, negative = inhibition, hits mostly inhibitors; note: % is set by controls: 0 for no effect and ±100 for the full control effect; nearly all actives have a fitted effect of over 55% in size
Target sequence (P43220 whole entry, looked up): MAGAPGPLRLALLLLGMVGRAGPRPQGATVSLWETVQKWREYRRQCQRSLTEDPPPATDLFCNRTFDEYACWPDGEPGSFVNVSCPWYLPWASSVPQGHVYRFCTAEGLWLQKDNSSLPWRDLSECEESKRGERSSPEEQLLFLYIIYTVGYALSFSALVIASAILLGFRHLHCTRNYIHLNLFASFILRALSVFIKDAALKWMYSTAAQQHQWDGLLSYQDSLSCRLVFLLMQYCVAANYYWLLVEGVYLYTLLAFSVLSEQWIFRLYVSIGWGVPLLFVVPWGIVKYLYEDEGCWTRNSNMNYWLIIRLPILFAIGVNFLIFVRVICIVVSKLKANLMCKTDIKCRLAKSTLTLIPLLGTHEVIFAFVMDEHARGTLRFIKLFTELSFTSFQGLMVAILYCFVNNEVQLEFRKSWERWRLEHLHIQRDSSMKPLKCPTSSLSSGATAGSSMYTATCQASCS
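qHTS in 1536-well format: reporter HEK293 cells expressing constitutive GLP-1R activity in DMEM + 10% Nu serum, 24 hr with compounds at 37 deg C, luminescence read after 12 min with detection reagent.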
GLP1R cytotox – cytotoxic in the GLP-1 receptor inverse agonist counter-screen | AID 624418 | hit rate 0.13% among 410,000 | HEK293 cAMP-luciferase reporter cells, luminescence, 24 h | Potency, µM (series often up to 38.3 µM), for inactives: at the top dose activity change, negative = inhibition, most hits filed as inhibitors;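 note: loss of luciferase light is scored as toxicity; % is set by controls: 0 for no effect and ±100 for the full control effect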
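Seeding density was 200 cells/uL; after overnight-length (12 h) culture, 23 nL compounds went on for 24 h at 37 °C. Readout used a luciferase detection reagent, luminescence taken after 12 min at room temperature.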
RORgamma inh – blocks mouse ROR gamma transcriptional activity | hit rate 5.4% among 310,000 | Potency, µM (highest dose often 53.6 µM), without a hit: top-dose activity change, negative = inhibition, most hits filed as inhibitors | Drosophila S2 Gal4-RORgamma UAS-luciferase reporter, 20 h; note: % is set by controls: 0 for no effect and ±100 for the full control effect; nearly all actives have a fitted effect of over 60% in size
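Stably transfected Drosophila Schneider cells are the test system, with ROR gamma fused to Gal4 and luciferase under UAS control; luminescence is read after 20 hr of 700 uM copper sulfate induction at ambient temperature.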
GLP-1R agonist – activates the human GLP-1 receptor | P43220 | HEK293 GLP-1R CRE-luciferase, luminescence, 4-6 h; cells express a hypersensitive GLP-1R form | Potency, µM (doses to about 45.6 µM), for inactives: at the top dose activation, usual class: activators | hit rate 0.007% among 380,000; note: % of control where 0% means no effect
An asterisk follows results filed as active; ? = inconclusive; . = not tested or not shown; [ ] = another dose, or the depositor's remark. Calls come from the whole dose curve; as a rule, active = well fitted curve in the direction sought with a large enough effect; inconclusive = small, poorly fitted or top-dose-only effect, or another doubt; inactive = no such curve, though single readings can be large; an effect the other way counts as inactive or inconclusive. Potency is the fitted concentration of half-maximal effect.

SMILES	Gal4-VP16 FLuc	GLP-1R inv ag	GLP1R cytotox	RORgamma inh	GLP-1R agonist
OC(COC(c1ccccc1)c1ccccc1)CN1CCc2ccccc2C1 (configuration not stated)	6.9%	10µM*	-1.2%	?	?
NC(N)=N/N=C(\N=Nc1ccccc1)c1cccc2cccnc12	.	-10.1%	-32.2%	.	-2.2%
Cc1ccc(NC(=O)c2ccc([N+](=O)[O-])o2)c(C)c1	-5.0%	7.2%	-4.4%	24.4%	-0.7%
Cc1cccc(Cn2c(C)c(CNC3CCCCCC3)c(C(=O)O)c2C)c1	.	-8.6%	-2.7%	.	.
COc1ccc(Nc2nc3ccccc3nc2NS(=O)(=O)c2ccc(C)cc2)c(OC)c1	.	8.3%	2.9%	.	7.7%
O=C(NCc1cccs1)c1nc2c(nnn2Cc2ccccc2Cl)c(=O)[nH]1	2.82µM*	?	?	10µM*	-10.6%
CC1C/C(=C/c2ccccn2)C(=O)/C(=C/c2ccccn2)C1 (configuration not stated)	1.41µM*	-91.5%	4.47µM*	2.82µM*	-5.4%
Nc1nc(CSC(=S)N2CCCCC2)nc(Nc2ccccc2)n1	-15.1%	-29.8%	?	?	27.7%
C=CCn1c(C(CCCC)CC(O)COCCC)n[nH]c1=S (configuration not stated)	?	11.1%	-0.3%	7.08µM*	-1.2%
O=C(NCCc1ccccc1)c1ccc2nc(N3CCOCC3)sc2c1	?	11.7%	-10.0%	24.2%	21.5%
Nc1nonc1-n1nnc(C(=O)N/N=C/c2ccco2)c1-c1ccccc1	?	24.5%	-11.2%	?	1.1%
COc1cc(/C=N/NC(=S)Nc2cccc(S(=O)(=O)N(C)C)c2)cc(OC)c1O	2.82µM*	-0.9%	-26.9%	3.16µM*	6.7%
CCOc1cccc2cc(-c3cn4cc(C)ccc4n3)c(=O)oc12	?	25.2%	-4.9%	0.794µM*	-2.6%
Cc1ccccc1CS(=O)(=O)CCC(=O)NCCCN1CCN(c2ccccc2F)CC1	0.2%	?	-20.9%	-0.3%	25.7%
COc1cccc(C(=O)NNC(=O)Cc2ccc(Cl)cc2)c1	-1.0%	10.4%	4.2%	20.8%[10 µM]	-1.7%
Cc1ccc(/C=C/C(=O)Nc2ccccc2C(N)=O)o1	.	7.3%	2.5%	.	.
Cc1nc2cnc(N3CCOCC3)nc2n(CCc2ccccc2)c1=O	-2.0%	.	.	35.0%	.
CCCSc1nnc2n(-c3cccc(C)c3)c(=O)c3c4c(sc3n12)CCCC4	.	-1.9%	-8.1%	.	-1.1%
S=C(NCc1ccccn1)Nc1ccc(Cl)c(Cl)c1	5.01µM*	-3.0%	?	2.51µM*	3.5%
Cc1cc(C)n(CCC(=O)N/N=C/c2c(O)ccc3ccccc23)n1	?	?	?	1.12µM*	-7.3%
OC[C@H]1O[C@@H](O[C@@H]2OC=C[C@H]3[C@H](O)[C@@H]4O[C@]4(CO)[C@@H]23)[C@H](O)[C@@H](O)[C@@H]1O	-10.3%	.	.	-23.0%	.
Oc1ccc(Nc2nc(-c3ccccc3)nc3ccccc23)cc1	-2.4%	?	-7.0%	3.2%	9.6%
COc1ccc(C(=O)NNC(=O)c2cc3cc(OC)ccc3oc2=O)cc1	3.7%	10.8%	-0.4%	-7.3%	-1.1%
Cc1cnc(NC(=O)CSc2nnc(Cc3ccccc3)o2)s1	3.8%	-14.5%	?	10µM*	0.9%
CN1CCN(C(=S)c2cn(Cc3cccc(F)c3)c3ccccc23)CC1	-8.1%	?	-12.6%	12.6µM*	10.0%
N#Cc1cccc(-c2nc3cnc(Oc4cccc(Cl)c4)nc3n(C3CC3)c2=O)c1	-1.0%	.	.	?	.
CCOc1ccc(NC(=O)N2CCOc3ccccc32)cc1	.	5.2%	2.3%	.	.
CC1CCN(C(=O)CSc2nc(-c3ccccc3)no2)CC1	.	-16.6%	2.7%	.	.
COc1cc(C(=O)N/N=C/c2cc([N+](=O)[O-])cs2)cc(OC)c1OC	?	?	1.0%	3.98µM*	12.4%
COc1ccc(NC2=NC(=S)N(c3ccc(C)cc3)C23CCCCC3)cc1	-6.4%	5.1%	7.7%	0.562µM*	-9.9%
